In the supplement of paper PMC13380429:

Test system: Vero E6 infected with SARS-CoV-2
Experiment: inhibition of SARS-CoV-2 cytopathic effect; higher = more antiviral protection, active = above 15
Conditions: 48 h

Measured: inhibition of SARS-CoV-2 cytopathic effect

C[C@@H](Nc1cc(F)cc(F)c1)c1cc(C(=O)N(C)C)cc2c(=O)cc(N3CCOCC3)oc12
inactive: 1 nM -3.44% | 8.33 nM -2.8% | 100 nM -5.04% | 833.33 nM 1.19% | 10000 nM -4.12%

C[C@H]1CC[C@H](n2c3cnccc3c3cnc(Nc4ccc5c(n4)CCN(C(=O)CO)C5)nc32)CC1
inactive: 1 nM -2.38% | 8.33 nM -0.1% | 100 nM -1.1% | 833.33 nM -0.44% | 10000 nM -5.03%

FC(F)(F)c1ccc(CNc2ccc(Cc3c[nH]c4ncccc34)cn2)cc1
inactive: 1 nM 3.02% | 8.33 nM 0.15% | 100 nM 0.15% | 833.33 nM -0.39% | 10000 nM -1.01%

COC(=O)[C@H](Cc1cccc(C(=N)N)c1)[C@@H](C)NC(=O)c1ccc(-c2cc[n+]([O-])cc2)cc1 [otamixaban]
inactive: 1 nM -2.31% | 8.33 nM -2.54% | 100 nM -1.48% | 833.33 nM -0.51% | 10000 nM -3.22%

CC1(C)O[C@@H]2C[C@H]3[C@@H]4CCC5=CC(=O)CC[C@]5(C)[C@@]4(F)[C@@H](O)C[C@]3(C)[C@]2(C(=O)CCl)O1 [halcinonide]
inactive: 1 nM 2.25% | 8.33 nM 1.06% | 100 nM -0.43% | 833.33 nM -0.9% | 10000 nM -0.92%

CCCCCCCCCCCCCCCC(=O)OC[C@H](O)[C@H]1OC(=O)C(O)=C1O [L-ascorbyl-6-palmitate]
inactive: 1 nM 2.02% | 8.33 nM 0.04% | 100 nM 0.01% | 833.33 nM 0.96% | 10000 nM -0.63%

O=C1Nc2ccc(I)cc2C1=Cc1cc(Br)c(O)c(Br)c1
inactive: 1 nM 2.36% | 8.33 nM 0.05% | 100 nM 1.54% | 833.33 nM 2.76% | 10000 nM 8.55%

CC(C)(C)NC(=O)N[C@H](C(=O)N1C[C@H]2[C@@H]([C@H]1C(=O)NC(CC1CCC1)C(=O)C(N)=O)C2(C)C)C(C)(C)C (stereo not given in full) [boceprevir]
inactive: 1 nM 0.88% | 8.33 nM -0.31% | 100 nM -1.61% | 833.33 nM -1.89% | 10000 nM 1.17%

CC1=C(C)C(=O)C(C(CCCCCC(=O)O)c2ccccc2)=C(C)C1=O (stereo not given) [seratrodast]
inactive: 1 nM -0.6% | 8.33 nM -1.68% | 100 nM 1.92% | 833.33 nM 2.24% | 10000 nM 1.24%

COc1ccc(Nc2ccn(-c3ccccc3)n2)cc1
inactive: 1 nM 2.12% | 8.33 nM 1.12% | 100 nM 3.85% | 833.33 nM 3.51% | 10000 nM 4.1%

CC1(C)OC(=O)C(OCC2CC2)=C1c1ccc(S(C)(=O)=O)cc1 [firocoxib]
inactive: 1 nM -1.63% | 8.33 nM -1.5% | 100 nM 0.34% | 833.33 nM 0.04% | 10000 nM -1.02%

C/C(=C\c1csc(C)n1)[C@@H]1C[C@@H]2O[C@]2(C)CCC[C@H](C)[C@H](O)[C@@H](C)C(=O)C(C)(C)[C@@H](O)CC(=O)O1 [epothilone-B]
inactive: 1 nM -1.66% | 8.33 nM -5.81% | 100 nM -4.92% | 833.33 nM -0.91% | 10000 nM -0.53%

CNC(=N)NCCC[C@H](N)C(=O)O [targinine]
inactive: 1 nM -1.27% | 8.33 nM 4.65% | 100 nM 8.19% | 833.33 nM 0.16% | 10000 nM 3.97%

O=C(Nc1ccccc1)[C@]12C[C@H]1/C(=N\O)c1ccccc1O2
inactive: 1 nM 1.02% | 8.33 nM 3.35% | 100 nM -0.61% | 833.33 nM -0.42% | 10000 nM 1.97%

COc1cc2c(NC3CCN(C)CC3)nc(N3CCCN(C)CC3)nc2cc1OCCCN(C)C
inactive: 1 nM 2.93% | 8.33 nM 3.22% | 100 nM 3.09% | 833.33 nM 3.57% | 10000 nM 4.51%

CCC(N)C(O)c1ccc(O)c(O)c1 (stereo not given) [ethylnorepinephrine]
inactive: 1 nM -0.61% | 8.33 nM 0.7% | 100 nM 0.54% | 833.33 nM -1.28% | 10000 nM -0.69%

Cc1cc(C2CCCCC2)n(O)c(=O)c1 [ciclopirox]
inactive: 1 nM 0.88% | 8.33 nM 1.21% | 100 nM 0.99% | 833.33 nM -0.09% | 10000 nM -2.68%

CS(=O)(=O)c1ccc([C@@H](O)[C@@H](CO)NC(=O)C(Cl)Cl)cc1 [thiamphenicol]
inactive: 1 nM -1.6% | 8.33 nM -2.5% | 100 nM -3.22% | 833.33 nM -3.59% | 10000 nM -2.23%
